MBD2 inh = MBD2-methylated oligo binding inhibition; Q9UBB5; TR-FRET, MBD2 binding to methylated oligonucleotide; inhibition, % at 4.4 µM; 370,000 compounds, 0.31% hits; AID 686964; in the data active = inhibition above about 13%
Target sequence (Q9UBB5 whole entry, looked up): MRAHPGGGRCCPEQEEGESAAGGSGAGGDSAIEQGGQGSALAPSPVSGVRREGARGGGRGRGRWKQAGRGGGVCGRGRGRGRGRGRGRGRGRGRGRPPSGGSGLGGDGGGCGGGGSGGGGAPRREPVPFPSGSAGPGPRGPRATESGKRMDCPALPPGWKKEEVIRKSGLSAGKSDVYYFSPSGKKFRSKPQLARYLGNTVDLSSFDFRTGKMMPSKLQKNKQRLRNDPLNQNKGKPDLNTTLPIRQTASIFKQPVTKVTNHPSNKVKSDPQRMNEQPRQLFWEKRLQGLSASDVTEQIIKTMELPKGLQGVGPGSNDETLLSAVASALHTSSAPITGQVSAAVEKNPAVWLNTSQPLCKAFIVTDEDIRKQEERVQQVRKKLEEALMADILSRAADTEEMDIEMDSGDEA
LEDGF integ inh = blocks HIV-1 LEDGF/p75-dependent DNA integration; inhibition, % at 3.7 µM; 370,000 compounds, 0.64% hits; TR-FRET IN-LEDGF/p75 DNA integration, Eu/Cy5; AID 743269;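 active = inhibition above the screen-wide mean plus 3 SD, cut at about 13% in these data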;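 note: signal is the Cy5 over europium emission ratio at 671 and 618 nm; 0% = plate median of compound wells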
UHRF1 MBD2 ctr = human UHRF1 methylated DNA binding inhibitors; Q96T88; UHRF1 binding to methylated oligo, TR-FRET; inhibition, % at 4.4 µM; 370,000 compounds, 0.75% hits; in the data active = inhibition above about 21%;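 note: UHRF1 SRA domain binding a hemimethylated CpG hairpin DNA probe; 0% = median of test compound wells and 100% = reference inhibitor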
CASP6 VEID inh = inhibitors of human caspase-6. 350,000 compounds, 0.53% hits. P55212. purified caspase-6, Z-VEID-R110 cleavage fluorescence. inhibition, % at 12.5 µM;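 active = mean inhibition across replicates at least about 35%, with every replicate also reaching that limit, limit read from the data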;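 note: 0% = median of neutral control wells and 100% = no fluorescence left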
The depositor's hits bear a star; . = no result shown. Hits are enriched below; roughly 1.4% of the tested compounds scored in any of these assays.

SMILES	MBD2 inh	LEDGF integ inh	UHRF1 MBD2 ctr	CASP6 VEID inh
C[C@@H]1CCCCO[C@@H](CN(C)C(=O)C2CCCCC2)[C@@H](C)CN([C@H](C)CO)C(=O)c2cc(NC(=O)C3CCCCC3)ccc2O1	.	.	.	-1
CC(C)N(C(=O)[C@H]1C[C@H](CC(=O)NCCCN(C)C)C(=O)N2CCc3c([nH]c4cc(CCC(=O)N(C)C)ccc34)[C@]12C)C(C)C	5	5	21*	-16
C[C@@H]1CN([C@H](C)CO)C(=O)c2cccc(NS(=O)(=O)c3ccccc3)c2O[C@H]1CN(C)C(=O)Nc1ccccc1	.	.	.	0
COC(=O)c1sccc1NC(=O)c1csc(C)c1	5	5	22*	.
CCOc1ccccc1C=C1SC(=S)N(CC)C1=O	1	0	2	-2
O=C(NC12CC3CC(CC(C3)C1)C2)c1ccc(-c2cccc(Cl)c2)o1	8	2	21*	.
COc1ccc(Cc2nnc(NC(=O)C(C)C)s2)cc1	12	1	30*	-3
Cc1ccc(C)c(NC(=O)CN2C(=O)NC(C)(c3ccc4c(c3)OCCO4)C2=O)c1 (configuration not stated)	-5	-1	70*	3
COCCNC(=O)C[C@H]1C[C@H]2c3cc(NC(=O)Nc4ccc(C(F)(F)F)cc4)ccc3O[C@H]2[C@@H](CO)O1	.	.	.	2
CC(Oc1ccccc1)C(=O)Nc1cccc(NC(=O)c2ccco2)c1 (configuration not stated)	-7	3	4	39*
COC(=O)C1N2C(=O)[C@@H](NC(=O)COc3ccccc3)[C@H]2SC1(C)C (some centres not stated)	4	0	-2	2
O=C(O)CSc1cc(C(=O)c2ccccc2O)cn2c(=O)c3c(-c4ccccc4)csc3nc12	6	5	0	39*
CCS(=O)(=O)N1CCCCN2[C@H](CO)[C@@H](c3ccc(C#Cc4ccccc4OC)cc3)[C@H]2C1	.	.	.	-1
CCN(C[C@H]1N[C@H](CO)[C@H]1c1ccc(-c2cccc(C#N)c2)cc1)C(=O)COC	.	.	.	-1
Nc1ccc(OC(=O)Nc2ccc(O)cc2)cc1	-2	4	7	61*
CSC1SCC2C(=O)N(C)C(C(C)C)C(=O)OCC(NC(=O)c3cnc4ccccc4n3)C(=O)NC(C)C(=O)N(C)C1C(=O)N(C)C(C(C)C)C(=O)OCC(NC(=O)c1cnc3ccccc3n1)C(=O)NC(C)C(=O)N2C (configuration not stated)	95*	-51	-35	-1
O=C(N/N=C/c1ccc[nH]1)c1ccc(O)cc1	-9	-5	-5	4
COc1ccc(/C=N\NC(=O)c2cc(O)c(O)c(O)c2)cc1COc1ccc(C(=O)OCC(C)C)cc1	1	12	7	44*
COc1ccc(-n2c(CN3CCC(C(N)=O)CC3)nc3ccc([N+](=O)[O-])cc3c2=O)c(OC)c1	6	23*	4	6
CCOC(=O)c1oc2cccc(O)c2c1C	2	-2	-4	.
CC(C)C[C@@H](CN)NC(=O)c1nc[nH]c1C(=O)N[C@@H](Cc1c[nH]c2ccccc12)C(=O)CNC[C@H](C)NC(=O)c1nc[nH]c1C(=O)N[C@@H](CC(=O)O)C(=O)O	7	6	22*	14
Cc1ccc(CC#N)c(-c2c(CC#N)ccc(C)c2C)c1C	-3	0	-1	0
CN1N=C(C(C)(C)C)CSC1=Nc1ccccc1	2	1	1	37*
O=C(c1ccccc1)N1C[C@@H]2[C@H](c3ccccc31)[C@H](CO)N2C(=O)Nc1ccccc1Cl	.	.	.	0
CS(=O)(=O)N1[C@@H]2c3ccc(C4=CCCC4)c(=O)n3C[C@H]1[C@H](CO)[C@H]2C(=O)N1CCCCC1	.	.	.	-2
SMILES	MBD2 inh	LEDGF integ inh	UHRF1 MBD2 ctr	CASP6 VEID inh
C[C@@H]1CCCCO[C@H](CN(C)Cc2ccc(C(F)(F)F)cc2)[C@H](C)CN([C@H](C)CO)C(=O)c2cc(NS(=O)(=O)c3ccc(Cl)cc3)ccc2O1	.	.	.	0
CC1=C(C#N)C(c2ccccc2O)C(C#N)=C(C)N1	-2	3	-4	1
CC(OC(=O)c1n[nH]c2ccccc12)C(=O)NC1CCCCC1C (configuration not stated)	5	-4	-1	-4
Nc1nnc(CC(=O)N/N=C/c2ccc(-c3ccccc3)o2)s1	-7	3	-6	1
CCOc1ccc(/C=C2\SC(=S)N(CC(=O)N(CCO)C(C)(C)C)C2=O)cc1	4	-2	35*	1
Cc1cccc(N=[N+]([O-])c2cccc(C)n2)n1	-2	5	42*	1
O=C(NC1CCCCC1)C(c1ccnc2ccccc12)N1CCc2ccccc2C1 (configuration not stated)	0	3	-5	76*
CCOC(=O)N1CCN(C(=O)Cc2ccccc2[N+](=O)[O-])CC1	0	-4	-1	35*
COc1ccc(NC(=O)Nc2ccc3c(c2)C(=O)N([C@@H](C)CO)C[C@@H](C)[C@@H](CN(C)C(=O)Nc2c(C)noc2C)O3)cc1	.	.	.	0
Cc1cc(C)cc(OCC(=O)N/N=C/c2ccco2)c1	3	1	0	-2
O=S(=O)(N[C@H]1CC[C@@H](CCn2cc(-c3ccc(F)cc3)nn2)O[C@H]1CO)c1ccccc1F	.	.	.	-3
CC1CCN(C(=O)Nc2ccc3nsnc3c2)CC1	-5	-1	-7	.
O=[N+]([O-])c1ccc(O)c2ncccc12	-9	2	-9	63*
Cc1ccc(Nc2nc3c([nH]2)c(=O)[nH]c(=O)n3C)cc1	2	45*	-2	.
Cc1ccc(N=Cc2cc3c(cc2[N+](=O)[O-])OCO3)cc1[N+](=O)[O-]	4	15*	9	1
COc1ccc(NC(=O)N(C)C[C@@H]2Oc3ccc(NS(=O)(=O)c4cccs4)cc3C(=O)N([C@@H](C)CO)C[C@H]2C)cc1	.	.	.	1
CCC(C(=O)NCC1CCCO1)N(C(=O)CNS(=O)(=O)c1ccccc1)c1ccc(F)cc1 (configuration not stated)	8	89*	11	0
O=C(N[C@@H]1CC[C@@H](CCNS(=O)(=O)c2ccc(F)cc2)O[C@H]1CO)C1CCC1	.	.	.	1
O=C(NCc1ccco1)c1ccc(Br)c(S(=O)(=O)N2CCCCC2)c1	-5	4	6	72*
O=C(Nc1ccc(N2CCN(C(=O)c3ccco3)CC2)cc1)c1ccc(Br)cc1	-1	0	70*	3
CC(C)NC(=O)Nc1ccc2c(c1)C(=O)N([C@@H](C)CO)C[C@@H](C)[C@H](CN(C)C(=O)c1ccccc1)OCCCC[C@@H](C)O2	.	.	.	0
O=C(Nc1ccccc1)C1CCN(S(=O)(=O)c2ccc3c(c2)OCCO3)CC1	3	-3	5	36*
COC(=O)CSc1nnc(-c2ccco2)n1-c1ccc(C)cc1	-5	0	0	.
COC(=O)c1c(NC(=O)C2CCCCC2)sc2c1CCN(C(C)C)C2	4	-2	3	-1
COc1cccc(-c2cn(CC[C@H]3CC[C@@H](NC(=O)CC4CC4)[C@H](CO)O3)nn2)c1	.	.	.	-2
O=C(/C=C1\SC(=O)N(CC(=O)Nc2ccc(Cl)cc2)C1=O)Nc1ccc(F)cc1	-1	1	0	43*
C[C@@H]1CN([C@@H](C)CO)C(=O)c2cccc(NC(=O)C3CCOCC3)c2O[C@@H]1CN(C)S(=O)(=O)c1cccs1	.	.	.	-2
O=C(C[C@H]1CC[C@@H]2[C@H](COC[C@H](O)CN2Cc2ccccc2F)O1)N1CCc2ccccc2C1	.	.	.	-4
CCCCCNC(=O)C(c1cccc2ccccc12)n1c(=O)c(-c2ccccc2)nc2ccccc21 (configuration not stated)	-1	1	74*	1
C[C@H]1CN([C@@H](C)CO)C(=O)c2cc(-c3cccc(F)c3)cnc2O[C@@H]1CN(C)Cc1ccccn1	.	.	.	0
